High-throughput results: PubChem BioAssay, National Center for Advancing Translational Sciences (NCATS)
The list is not random: actives were taken first. Their share in the collection is about 1.6%.
Peg3 imprint: inducers of genomic imprint erasure in mouse ES cells; actives 0.02% (n = 110,000); mouse ES Peg3-LacZ reporter, beta-gal luminescence, 40 h; Potency, µM (titrated, usually from 60.7 µM), usual class: activators
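Gelatin-coated wells received 300 freshly trypsinized female ES cells with a Peg3LacZ-Neo reporter on the maternal allele, then incubated 40 hours at 37C. BetaGlo was added for 5 minutes at room temperature before a single luminescence read.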
p53ts 39C kill: kills p53ts cells at the nonpermissive temperature; H1299-p53A138V viability at 39C, ATP luminescence, 24 h; Potency, µM (series often up to 46.1 µM), hits mostly cytotoxic; actives 1.5% (n = 130,000); further: nearly all actives have a fitted effect of over 55% in size
UbGFP stabilizer: inhibits proteasome, raising ubiquitin-GFP reporter fluorescence | Ubiquitin-GFP reporter cells, proteasome inhibition, GFP fluorescence; response scale: untreated = 0%, 10 µM MG-132 = 100% | Potency, µM (titrated, usually from 45.9 µM), actives largely listed as activators | 67,000 tested, under 10 active | AID 526; active means well fitted activation curve with a large enough effect, not every such curve was filed as active; inconclusive means small, poorly fitted or top-dose-only effect, or another doubt; inactive means no such curve, though single readings can be large or run the other way
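U2OS Ub(G76V)-GFP reporter; O/N plating, 0.5% FBS; cpd 46 uM–2.9 nM, 4 h, 37 °C; GFP+ cell count, 488/515 nm; norm. to basal vs 10 uM MG-132; CRC fit.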
p53ts 32C tox: p53ts cell cytotoxicity, permissive temperature | actives 0.93% (n = 130,000) | H1299-p53A138V at 32C, ATP luminescence viability, 24 h | Potency, µM (series often up to 46.1 µM), usual class: cytotoxic; further: nearly all actives have a fitted effect of over 55% in size
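Cells: H1299 p53ts (A138V), 600/well, pre-incubated 16–30 h at 37C. Cpd up to 46 uM, 24 h, 32C. Readout: ATPlite luminescence, 20 min RT. Normalization: DMSO vs tamoxifen 100 uM. AC50 by Hill equation.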
HBB splice mod: hemoglobin beta splicing modulation | HBB splicing reporter cell assay, activation; EGFP reporter with mutant IVS2-654 intron; response scale: normalised to 500 nM splice-correcting PNA | Potency, µM (series often up to 46.1 µM), hits mostly activators | actives 0.06% (n = 65,000)
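Compounds were applied for 2 days to HeLa EGFP-654 cells, 500/well in Optimem with 2% FCS. The reporter's EGFP is disrupted by mis-splicing of beta-globin intron IVS2-654. Readout: summed well GFP fluorescence from 488 nm laser scanning; reference was 500 nM antisense […] 654 PNA.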
Epigenetic mod: derepresses silenced GFP locus in mouse C127i cells. mouse C127i GFP locus derepression, cytometry, 30 h. Potency, µM (series often up to 46.1 µM). actives 0.09% (n = 68,000)
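Locus derepression in mouse mammary C127i cells whose integrated CMV-GFP reporter is normally silent; GFP expression after 30 h compound treatment was quantified by counting fluorescent cells.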
A number is an active result; n = inactive; u = inconclusive; x = no result shown; [ ] = another dose, or the depositor's remark. Unless noted, the call rests on the fitted dose curve; in most records, active means well fitted curve in the direction sought with a large enough effect; inconclusive means small, poorly fitted or top-dose-only effect, or another doubt; inactive means no such curve, though single readings can be large; an effect the other way counts as inactive or inconclusive.

SMILES	Peg3 imprint	p53ts 39C kill	UbGFP stabilizer	p53ts 32C tox	HBB splice mod	Epigenetic mod
COc1ccc(C2=Nn3c(nc4sc(C(=O)Nc5cccc(C)c5)c(C)c4c3=O)SC2)cc1	n[10.9 µM]	n	x	n	x	x
COc1ccc(C(=O)Nc2cc(OC)nc(OC)n2)cc1	x	10µM	x	16µM	x	x
COc1cccc(Cn2c(=O)c(-c3cc(F)cc(F)c3)nc3cnc(N4CCNCC4)nc32)c1	n	16µM	n	u	n	n[9.22 µM]
O=C(O)CCn1cnc2c(=S)nc[nH]c21	n[10.9 µM]	n[9.22 µM]	n[9.17 µM]	n[9.22 µM]	n[9.22 µM]	n[9.22 µM]
CCC(C)S(=O)(=O)c1oc(-c2cccs2)nc1S(=O)(=O)c1ccccc1 (stereo unspecified)	n[10.9 µM]	1µM	x	6.31µM	x	x
CC(C)(C)c1ccc(C(=O)/C=C2\NC(=O)CS2)cc1	n	7.9µM	n	10µM	n	n
O=C1CC(c2ccccc2)Cc2nc(NCc3ccco3)ncc21 (stereo unspecified)	n	7.9µM	n	6.3µM	n	n
COCCCNC(=O)c1ccc2c(c1)nc1n2CCCCC1	n[10.9 µM]	10µM	x	u	x	x
Cc1ccc(CSc2nc3cccnc3n2Cc2ccc(C(=O)NCc3ccco3)cc2)cc1	x	x	x	5.6µM	x	x
Cc1ccc(CS(=O)(=O)c2ncc(Cl)c(C(=O)Nc3nc4ccc(C)cc4s3)n2)cc1	n[10.9 µM]	12.6µM	x	15.8µM	x	x
Cc1ccc(CNC(=O)c2nc(S(=O)(=O)Cc3ccc(C)cc3)ncc2Cl)cc1	n[10.9 µM]	12.6µM	x	15.8µM	x	x
COC(=O)c1ccc(CSc2nc3c([nH]c4ccccc43)c(=O)n2-c2cc(C)cc(C)c2)o1	n[10.9 µM]	16µM	x	n	x	x
CCOc1ccc(CN2CCN(Cc3ccc4c(c3)c3ccccc3n4CC)CC2)cc1	n[10.9 µM]	u	x	n	x	x
O=C(Cn1c(=O)n(-c2ccccc2)c(=O)c2c3c(sc21)CCCC3)Nc1ccccc1	n[10.9 µM]	13µM	x	u	x	x
Cc1ccc(C(=O)/C=C2\NCCNC2=O)cc1	x	u	x	13µM	x	x
Oc1c(I)cc(Cl)c2cccnc12	n	7.9µM	n	u	n	n
S=c1nc[nH]c2nc[nH]c12	n	7.9µM	x	u	x	x
COc1ccc(C(=O)Nc2cccc(C)c2)cc1	n	5µM	n[9.17 µM]	6.3µM	n[0.0738 µM]	n
COc1cc(C(=O)NC(c2ccccc2Cl)c2cc(Cl)c3cccnc3c2O)cc(OC)c1OC (stereo unspecified)	n[10.9 µM]	u	x	u	x	x
CC1CCC(NC(=O)C2(C)Cc3ccccc3C(=O)N2Cc2ccc(F)cc2)CC1 (stereo unspecified)	n[10.9 µM]	n	x	n	x	x
Cc1ccccc1-c1noc(CCC(=O)Nc2cccc(C)c2C)n1	n[10.9 µM]	n	x	n	x	x
O=C(Nc1ccc(C(F)(F)F)cc1)C1CCCN(c2cnccn2)C1 (stereo unspecified)	n[10.9 µM]	n	x	n	x	x
CCC(C)OC(=O)/C(C#N)=C\c1ccc(-c2cccc(C(F)(F)F)c2)o1 (stereo unspecified)	n[10.9 µM]	n	x	n	x	x
C#CCn1c(/C=C/c2ccc(Cl)cc2)nc2ccccc21	n[10.9 µM]	3.2µM	x	4µM	x	x
COc1ccc(N(CC(=O)NCc2ccccc2Cl)S(=O)(=O)c2c(C)nn(C)c2C)cc1	n[10.9 µM]	n	x	n	x	x
SMILES	Peg3 imprint	p53ts 39C kill	UbGFP stabilizer	p53ts 32C tox	HBB splice mod	Epigenetic mod
CN1CCN(c2ncc3nc(CCc4ccccc4)c(=O)n(CCc4ccccc4)c3n2)CC1	n	u	n	u	n	n[9.22 µM]
O=C(NC1CC(=O)N(c2ccc(F)cc2)C1)C(c1ccccc1)c1ccccc1 (stereo unspecified)	n[10.9 µM]	n	x	n	x	x
COc1ccc(CNC(=O)C2Cc3cc(S(=O)(=O)N4CCCCCC4)ccc3N2C(C)=O)cc1 (stereo unspecified)	n[10.9 µM]	n	x	n	x	x
Cc1cccc(C)c1OCC(=O)Nc1c(C(=O)c2ccc(Br)cc2)oc2ccccc12	n[10.9 µM]	n	x	n	x	x
Oc1ccc(NCc2ccc(OCc3ccccc3)cc2)cc1	n[10.9 µM]	20µM	x	u	x	x
Cc1ccc(Nc2nnc(SCC(=O)Nc3cccc(S(=O)(=O)N4CCCCC4)c3)s2)cc1	x	11.2µM	x	n	x	x
CCc1ccc(S(=O)(=O)Nc2cccc(-c3ccc(OC)nn3)c2)s1	n[10.9 µM]	n	x	n	x	x
COc1ccc(OCC(=O)Nc2ccc(Cl)c(-c3nc4ncccc4o3)c2)cc1	n[10.9 µM]	n	x	n	x	x
CCCNC(=O)c1ccc2c(c1)nc1n2CCCCC1	n[10.9 µM]	6.3µM	x	13µM	x	x
C=CCN1C=CC(=C/C=C(/C#N)C(=O)OCC)C=C1	x	u	x	10µM	x	x
COCCCNC(=O)Cn1c(=O)n(-c2ccc(C)c(C)c2)c(=O)c2c3c(sc21)CCCCC3	n[10.9 µM]	n	x	n	x	x
COc1ccc2nc(NC(=O)c3nc(S(=O)(=O)Cc4ccc(C)cc4)ncc3Cl)sc2c1	n[10.9 µM]	6.31µM	x	u	x	x
COc1ccc(CCNc2oc(COc3cccc(C)c3)nc2C#N)cc1OC	n[10.9 µM]	n	x	n	x	x
CSc1cccc(-n2nnc(-c3nsc(NC(=O)c4cccs4)n3)c2C)c1	n[10.9 µM]	13µM	x	n	x	x
O=C(NCCc1cccs1)c1ccc(Cn2c(SCc3ccc(F)cc3)nc3cccnc32)cc1	n[10.9 µM]	16µM	x	13µM	x	x
Cc1cc(C)cc(NCc2nnc3n2CCCCC3)c1	n[10.9 µM]	n	x	n	x	x
CCc1ccc(C2CC(=O)Nc3c2c(=O)n(C)c2ncnn32)cc1 (stereo unspecified)	n[10.9 µM]	n	x	n	x	x
CC(C)c1ccc2oc(-c3cccc(NC(=O)c4ccc5c(c4)OCCO5)c3)nc2c1	n[10.9 µM]	10µM	x	u	x	x
Cc1ccc(S(=O)(=O)Nc2cccc(-c3ccc(N4CCCCC4)nn3)c2)s1	n[10.9 µM]	1µM	x	12.6µM	x	x
